Reference: PubChem BioAssay
Values joined by “and” are separate entries in the source; they are usually repeats but may differ in a detail not shown here. Equal values may be shown once. Active and inactive are the calls of the source. Unless noted, the rule behind the calls is not given here.

How the values were obtained:
[1] = HepG2 liver cancer cell viability effects, profiling panel, resazurin fluorescence, 24 h, PK04 Diversity Set (AID 1172); details: higher = more signal; note: test concentration not given here
[2] = basal S. cerevisiae growth modulation, no modifier, primary screen, OD600, strain BY4716, 24 h, basal condition (AID 1173); details: OD600, 24 h, higher = more signal, called active from +8 up or from −8 down
[3] = MM1S myeloma cell viability, profiling panel, resazurin fluorescence, basal, 24 h, PK04 Diversity Set (AID 1174); details: higher = more signal, called active from +8 up or from −8 down;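 note: MM1S multiple myeloma cell line; test concentration not given here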
[4] = target: Dihydroorotate dehydrogenase (quinone), mitochondrial (Plasmodium falciparum (isolate 3D7)) (UniProt Q08210); assay: PfDHODH enzyme inhibitors, primary screen, biochemical, C-terminal His tag, absorbance 600 nm (AID 1175); details: DCIP absorbance 600 nm, higher = more signal, called active from +8 up or from −8 down;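 note: recombinant parasite enzyme with a five histidine tag at its C terminus; test concentration not given here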
[5] = P. aeruginosa biofilm formation inhibitors, primary screen, strain PAO1, LB-PBS medium, absorbance 600 nm (AID 1176); note: test concentration not given here; details: P. aeruginosa PAO1 growth/biofilm, A600, 12 h; higher = more signal
[6] = S. cerevisiae RM11-1a growth modifiers, primary screen, strain RM11-1a, OD600, basal, 24 h (AID 1177); details: OD600, 24 h, higher = more signal, called active from +8 up or from −8 down;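 note: cultures grown under basal conditions with no added stressor; test concentration not given here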
[7] = E. coli acrAB mutant growth effects, primary screen, E. coli filamentation inducers, strain DRC39, OD650, 24 h (AID 1178); details: higher = more signal, called active from +8 up or from −8 down;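 note: growth measured as culture turbidity by optical density at 650 nm; test concentration not given here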
[8] = E. coli acrAB mutant growth effects, primary screen, E. coli filamentation inducers, strain DRC39, OD650, 48 h (AID 1179);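 note: screen aims at cell division blockers that make cells filament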; details: E. coli DRC39 delta-acrAB growth, higher = more signal, called active from +8 up or from −8 down
[9] = RPMI8226 myeloma cell viability, profiling panel, resazurin fluorescence, basal, 24 h, PK04 Diversity Set (AID 1180); details: higher = more signal;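 note: RPMI8826 multiple myeloma cell line at 5000 cells per well; test concentration not given here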
[10] = target: E3 ubiquitin-protein ligase XIAP (Homo sapiens) (UniProt P98170); assay: XIAP binders, primary screen, biophysical, small-molecule microarray, fluorescence 635 nm (AID 1181); details: small-molecule microarray binding, higher = more signal;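 note: score merges 667 nm emission and signal to noise over triplicate slides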
E3 ubiquitin-protein ligase XIAP (Homo sapiens), sequence (P98170 whole entry, looked up): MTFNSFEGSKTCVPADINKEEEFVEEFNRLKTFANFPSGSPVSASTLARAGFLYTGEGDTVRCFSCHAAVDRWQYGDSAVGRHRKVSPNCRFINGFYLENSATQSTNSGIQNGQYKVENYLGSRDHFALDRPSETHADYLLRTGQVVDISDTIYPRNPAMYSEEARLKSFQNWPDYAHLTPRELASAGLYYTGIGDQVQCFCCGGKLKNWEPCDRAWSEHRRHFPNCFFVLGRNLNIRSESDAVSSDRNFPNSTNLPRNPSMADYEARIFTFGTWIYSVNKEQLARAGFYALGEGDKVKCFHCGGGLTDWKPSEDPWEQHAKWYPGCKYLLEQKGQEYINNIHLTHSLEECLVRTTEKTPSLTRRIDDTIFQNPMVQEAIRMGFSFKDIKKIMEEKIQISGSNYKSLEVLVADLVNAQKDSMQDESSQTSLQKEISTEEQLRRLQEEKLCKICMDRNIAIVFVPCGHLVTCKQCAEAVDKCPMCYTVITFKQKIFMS

Dihydroorotate dehydrogenase (quinone), mitochondrial (Plasmodium falciparum (isolate 3D7)), sequence (Q08210 whole entry, looked up): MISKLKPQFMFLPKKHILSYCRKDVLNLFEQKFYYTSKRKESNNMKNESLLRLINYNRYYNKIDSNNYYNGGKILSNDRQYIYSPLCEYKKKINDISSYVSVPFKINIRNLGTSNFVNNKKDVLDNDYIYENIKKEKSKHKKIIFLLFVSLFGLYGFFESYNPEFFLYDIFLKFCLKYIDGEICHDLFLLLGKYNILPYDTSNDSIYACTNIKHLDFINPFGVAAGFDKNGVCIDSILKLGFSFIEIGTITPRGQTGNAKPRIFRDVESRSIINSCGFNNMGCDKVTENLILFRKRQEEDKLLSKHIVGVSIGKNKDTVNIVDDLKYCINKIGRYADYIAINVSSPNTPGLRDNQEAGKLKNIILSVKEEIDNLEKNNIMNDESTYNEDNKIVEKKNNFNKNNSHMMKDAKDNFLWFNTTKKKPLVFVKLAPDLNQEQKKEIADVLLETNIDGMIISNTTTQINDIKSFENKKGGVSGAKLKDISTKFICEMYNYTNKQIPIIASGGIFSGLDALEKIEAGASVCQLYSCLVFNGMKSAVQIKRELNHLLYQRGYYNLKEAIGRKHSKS

Row | Compound | z-score [1] | z-score [2] | z-score [3] | composite z-score [4] | z-score [5] | z-score [6] | z-score [7] | z-score [8] | z-score [9] | composite z-score [10]
1 | C[N+](C)(C)CCCCCCNC(=O)[C@H]1C[C@H]2C(=O)N[C@@H](CCCC[N+](C)(C)C)C(=O)N2[C@H]1c1ccc(O)cc1 | -0.0179 and -0.609 | -0.214 (inactive) and 0.205 (inactive) | -0.0993 (inactive) and -1.52 (inactive) | -1.01 (inactive) and -0.373 (inactive) | 2.63 (inactive) and 0.351 (inactive) | 0.281 (inactive) and 0.826 (inactive) | 0.0781 (inactive) and 0.75 (inactive) | -0.978 (inactive) and 1.03 (inactive) | -0.818 and -0.584 | -0.22 and -0.265
2 | C=C(C)C(=O)OC[C@@H]1CN2[C@@H](CC[C@@H](C)[C@@H]2c2ccc(Br)cc2)C(=O)O1 | 0.726 | -3.12 (inactive) | 0.155 (inactive) | 0.187 (inactive) | 0.936 (inactive) | 0.361 (inactive) | 0.513 (inactive) | 0.682 (inactive) | 0.173 | -0.0326
3 | C=CCN(CCCC)C(=O)C(c1cccs1)N(C(=O)/C=C\C(=O)O)c1c(Cl)cccc1CO (stereo not given) | 0.766 and 0.197 | 0.405 (inactive) and -0.407 (inactive) | -1.21 (inactive) and -0.193 (inactive) | 0.005 (inactive) and 0.0035 (inactive) | 0.991 (inactive) and 0.922 (inactive) | 0.201 (inactive) and 0.0171 (inactive) | 0.591 (inactive) and 0.408 (inactive) | 0.339 (inactive) and 0.354 (inactive) | -0.101 and -0.108 | -0.0857 and -0.0807
4 | CCCC[C@@H]1CN2[C@H](c3ccc(Br)cc3)[C@@H](C)CC[C@H]2C(=O)O1 | 0.0187 and 0.563 | -1.99 (inactive) and -1.8 (inactive) | 0.0474 (inactive) and 0.358 (inactive) | 0.0663 (inactive) and -0.155 (inactive) | 0.192 (inactive) and -0.172 (inactive) | 0.434 (inactive) and -0.478 (inactive) | 1.06 (inactive) and 0.354 (inactive) | 0.958 (inactive) and 0.41 (inactive) | 0.735 and 0.839 | -0.256 and -0.352
5 | C=CCN(C(=O)C(c1cccs1)N(C(=O)/C=C\C(=O)O)C(C)(C)CO)c1ccc(OC)cc1 (stereo not given) | 0.916 and 0.892 | -2.66 (inactive) and -1.93 (inactive) | 1.41 (inactive) and 0.788 (inactive) | -1.46 (inactive) and -1.61 (inactive) | 0.659 (inactive) | -4.37 (inactive) and -2.5 (inactive) | 1.81 (inactive) and 1.92 (inactive) | 2.23 (inactive) and 2.15 (inactive) | 0.402 and 0.207 | -0.102 and 0.214
6 | CCOC(=O)[C@@H]1CC2O[C@]23C[C@@H]1C(=O)N1CCC[C@@H]1[C@H]3O[Si](C)(C)C(C)(C)C (stereo not given in full) | -0.464 and -0.0421 | -0.648 (inactive) and -2.06 (inactive) | -0.645 (inactive) and -0.942 (inactive) | -0.0009 (inactive) and -0.513 (inactive) | 0.167 (inactive) and 0.0117 (inactive) | -0.159 (inactive) and -0.702 (inactive) | 0.215 (inactive) and -0.512 (inactive) | -0.215 (inactive) and -0.122 (inactive) | -0.586 and -0.593 | 0.0618 and -0.142
7 | CC(C)CCN1CCc2nc(-c3ccccc3)c3c(c2C1)CO[C@@H](C)C3 | -0.123 | -1.08 (inactive) | -0.0881 (inactive) | -0.363 (inactive) | -0.188 (inactive) | 0.396 (inactive) | 0.66 (inactive) | 0.0602 (inactive) | 0.129 | 0.201
8 | CCOC(=O)NN=C1C[C@@H](O)[C@@H](O)[C@@H]2[C@@H]3C(=O)N(Cc4ccccc4)C(=O)[C@@H]3CC[C@@H]12 | 0.213 | 0.331 (inactive) | -1.17 (inactive) | 0.0897 (inactive) | 0.529 (inactive) | 0.371 (inactive) | 0.199 (inactive) | -0.951 (inactive) | 0.561 | 1.34
9 | C=CCN(CCCCC)C(=O)C(c1cccs1)N(CCOCCO)C(=O)/C=C\C(=O)O (stereo not given) | -0.925 and -0.111 | -0.397 (inactive) and -0.258 (inactive) | -0.223 (inactive) and 0.149 (inactive) | -1.15 (inactive) and -1.27 (inactive) | 0.0126 (inactive) and -0.401 (inactive) | -1.37 (inactive) and -1.48 (inactive) | -0.388 (inactive) and 0.106 (inactive) | 0.526 (inactive) and 0.855 (inactive) | 0.096 and -0.165 | 0.548 and -0.0273
